This passage reports growth results from PubChem BioAssay (NCI).

Structures are written as SMILES. This is part of a sample that, as a whole, favours compounds with a hit. Of some 83,000 tested, about 20% had one in any assay.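 Each cell line was grown in a 96-well plate and treated with one concentration of compound for 48 hours. Values below 10 were considered active.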 Unmarked numbers belong to inactive results. Activity calls are given as the source filed them.

What all share (assay): NCI-60 one-dose screen, 48 h (100 = growth as untreated, 0 = no growth, -100 = all killed)
What all share (settings): 10 µM unless noted

The test system of test [1] is T-47D breast.
In test [2] the test system is BT-549 breast.
Test [3] concerns MDA-MB-435 melanoma.
Test [4] concerns SW-620 colon.
Test [5] deals with MCF7 breast.
Test [6] has as its system HCT-116 colon.
For test [7], the system named is HCC-2998 colon.
The test system of test [8] is KM12 colon.

Turning to `c1ccc2c(-c3nc(-c4c[nH]c5ncccc45)cs3)c[nH]c2c1`, the growth was 93.8% in test [1]; 97% in test [2]; 84.8% in test [3]; 103% in test [4]; 83% in test [5]; 95% in test [6]. Further, the growth in test [7] is 102%; in test [8], 90.6%.
Regarding `Cn1cc(-c2csc(-c3cn(CCCN4CCCCC4)c4ccc(F)cc34)n2)c2cccnc21`, the growth in test [1] was 92%; in test [2], 71.3%; in test [3] it was 71.3%; in test [4], 89.7%; in test [5], 78.6%; in test [6], 88.2%. For the same molecule, the values for the growth in test [7] and in test [8] were 102% and 94%, respectively.
`Cc1ccc(-c2nc([P+](c3ccccc3)(c3ccccc3)c3ccccc3)c(N3C[C@H]4C[C@H](C3)c3cccc(=O)n3C4)o2)cc1`: the growth in test [1] was 38.5%; in test [2], 56.2%; in test [3] it was 44.4%; in test [4], 85.6%; in test [5], 67.3%; in test [6] it was 88.2%. Besides, the growth was 71.3% in test [7] and 43.6% in test [8].
On to `CN1CCN(c2nc(-c3csc(-c4cccs4)n3)cc3ccccc23)CC1`, for which the growth in test [1] was 52.1%; in test [2], 70.4%; in test [3] it was 12.2%; in test [4], 9.06% (active); in test [5] it was 40.8%; in test [6] it was 46.7%. The growth in test [7] is -38.2% (active); in test [8] it was 5.42% (active).
For `CCCCC/C(=C\c1ccccc1)C1OC(C)C(C)O1` (stereo not given), the growth in test [1] is 94.4%; in test [2] it was 95.7%; in test [3], 105%; in test [4], 103%; in test [5], 102%; in test [6], 81.7%. Moreover, the growth is 102% in test [7] and 98.8% in test [8].
As for `COc1ccc(-n2c(/C=C/c3ccc(O)c(OC)c3)cc(/C=C/c3ccc(O)c(OC)c3)nc2=O)cc1`, the growth in test [1] was 51.8%; in test [2] it was 30.9%; in test [3], 29.6%; in test [4], 29.8%; in test [5], 19.7%; in test [6], 21.1%. Besides, the growth in test [7] is 94.9%; in test [8], 42%.
Regarding `C=C(C)[C@@H]1CC[C@]2(C=NCCCNCCCCNCCCN)CC[C@]3(C)[C@H](CC[C@@H]4[C@@]5(C)CCCNC(C)(C)[C@@H]5CC[C@]43C)[C@@H]12`, the growth in test [1] was 90.8%; in test [2], 98.2%; in test [3], 94.8%; in test [4], 88.4%; in test [5], 89.4%; in test [6], 77.7%. The growth is 100% in test [7] and 98.2% in test [8].
For `Cc1cc(Cl)nc(N(CCCNc2ccnc3cc(Cl)ccc23)Cc2ccco2)n1`, the growth in test [1] is 3.69% (active); in test [2], 8.06% (active); in test [3] it was 22.8%; in test [4], 20%; in test [5] it was 12.2%; in test [6], 3.68% (active). In addition, the growth is 22% in test [7] and 22.4% in test [8].
As to `COc1cc(NC(C)CN(CC(C)C)C(C)C)c2ncccc2c1` (stereo not given), the growth in test [1] was 31%; in test [2] it was 108%; in test [3], 114%; in test [4] it was 92.9%; in test [5] it was 43%; in test [6], 88.6%. For the same molecule, the growth was 103% in test [7] and 93.2% in test [8].
On to `CCc1cccc(CC)c1NC(=O)c1sc2nc3c(cc2c1N)CCCC3`, for which the growth in test [1] was 64.3%; in test [2] it was 74.8%; in test [3], 7.29% (active); in test [4] it was 70.8%; in test [5] it was 42.5%; in test [6], 71%. Moreover, the growth is 95.4% in test [7] and 70% in test [8].
As to `CC1(C)NC2=C(C(Nc3cccnc3)N1)C(c1ccc([N+](=O)[O-])cc1)C(C(=O)c1ccc(N=[N+]=[N-])cc1)O2` (stereo not given), the growth in test [1] is 102%; in test [2] it was 99.7%; in test [3] it was 105%; in test [4] it was 104%; in test [5], 97.5%; in test [6], 104%. Also, the figures for the growth in test [7] and in test [8] were 110% and 105%, respectively.
In the case of `COc1ccc(CCN2C(=O)C(C)(C)SC2=S)cc1OC`, the growth in test [1] is 104%; in test [2], 105%; in test [3], 99.2%; in test [4], 103%; in test [5] it was 98.5%; in test [6], 97.6%. For the same molecule, the growth in test [7] was 106%; in test [8], 101%.
In the case of `COc1cccc(-c2nn(-c3ccccc3)cc2-c2ccnc(NCCCNS(=O)(=O)c3ccccc3)c2)c1`, the growth in test [1] was -4.99% (active); in test [2], 35.7%; in test [3], 37.4%; in test [4], 46.5%; in test [5] it was 18.2%; in test [6], 25.7%. Besides, the growth was 19.7% in test [7] and 29.6% in test [8].
Take `N#CC1=C(N)Oc2c(sc3c(F)cccc23)C1c1ccc(Cl)cc1` (stereo not given): the growth is 33.2% in test [1]; 19.4% in test [2]; -32% (active) in test [3]; 26.9% in test [4]; 14.8% in test [5]; 14.4% in test [6]. Further, the growth in test [7] is 87.7%; in test [8], 33.9%.
Regarding `Cn1cc(-c2nc(-c3c[nH]c4ncccc34)cs2)c2cc(F)ccc21`, the growth was 24.3% in test [1]; 58% in test [2]; 0.641% (active) in test [3]; 31.8% in test [4]; 7.84% (active) in test [5]; 20.3% in test [6]. In addition, the values for the growth in test [7] and in test [8] were 20.5% and -12.7% (active), respectively.
On to `OCC(CO)(CCl)CCl`, for which the growth in test [1] is 94.2%; in test [2], 95.6%; in test [3] it was 105%; in test [4], 101%; in test [5] it was 94.2%; in test [6], 78.6%. Also, the growth was 101% in test [7] and 99.9% in test [8].
For `COC(=O)C(Cc1ccccc1)n1cc(COc2nc(Cl)nc(Nc3ccc(Cl)cc3)n2)nn1` (stereo not given), the growth was 78.9% in test [1]; 99.6% in test [2]; 105% in test [3]; 99.8% in test [4]; 78.1% in test [5]; 100% in test [6]. Moreover, the growth in test [7] is 101%; in test [8] it was 96.5%.
On to `COc1cc(OC)c2c(c1)c1nc3cc(C)c(C)cc3nc1n2CCN(C)C`, for which the growth in test [1] is 74.3%; in test [2], 97.4%; in test [3], 91.7%; in test [4] it was 66%; in test [5], 66.2%; in test [6] it was 69.7%. Moreover, the figures for the growth in test [7] and in test [8] were 93.9% and 86.3%, respectively.
Take `Cc1ccc(S(=O)(=O)Nc2ccc(-c3cc(-c4cccc(F)c4)c(C#N)c(N)n3)cc2)cc1`: the growth in test [1] is -27.2% (active); in test [2] it was 7.45% (active); in test [3] it was 19.6%; in test [4] it was -31.7% (active); in test [5], 11.3%; in test [6], -73.2% (active). In addition, the growth in test [7] is 39.7%; in test [8], 46.7%.
`O=c1[nH]c2c3ccncc3cc(-c3cccc(Cl)c3)c2c2cnccc12`: the growth in test [1] was 60.5%; in test [2] it was 22%; in test [3] it was 64.9%; in test [4], 58.3%; in test [5] it was 22.7%; in test [6], -31.5% (active). The growth is 61.5% in test [7] and 34.7% in test [8].
For `COc1cccc(-c2nn(-c3ccccc3)cc2-c2ccnc(NCCCNS(=O)(=O)c3ccc(Cl)cc3)c2)c1`, the growth in test [1] was 14.2%; in test [2] it was 58.1%; in test [3] it was 42.9%; in test [4], 62.6%; in test [5] it was 24.3%; in test [6] it was 31.1%. Besides, the growth is 33.5% in test [7] and 38.9% in test [8].
For the molecule `COc1cc2ncnc(Nc3ccc(OCc4cccc(F)c4)c(Cl)c3)c2cc1NC(=O)C1CCCC1`, the growth is 24.9% in test [1]; 103% in test [2]; 89.4% in test [3]; 98.4% in test [4]; 84.4% in test [5]; 83.4% in test [6]. The growth is 103% in test [7] and 94.9% in test [8].
Take `COc1ccc2c(c1)C/C(=C\c1cc(-c3ccc4c(c3)OCO4)n[nH]1)C2=O`: the growth is 23% in test [1]; 93.9% in test [2]; 93% in test [3]; 96.6% in test [4]; 34.8% in test [5]; 93.3% in test [6]. In addition, the results for the growth in test [7] and in test [8] were 105% and 85.7%, respectively.
For the molecule `CC[C@]12C=CCN3CC[C@@]4(c5cc([C@H]6CCC(=O)N6)c(OC)cc5N(C)[C@H]4[C@@](O)(C(=O)OC)[C@@H]1OC(C)=O)[C@@H]32`, the growth in test [1] is 96.3% [2.5 µM]; in test [2] it was 113% [2.5 µM]; in test [3], 107% [2.5 µM]; in test [4], 108% [2.5 µM]; in test [5], 93.2% [2.5 µM]; in test [6], 100% [2.5 µM]. Moreover, the growth in test [7] was 110% [2.5 µM]; in test [8], 111% [2.5 µM].
As for `COC(=O)[C@]12CC[C@@H](C)[C@H](C)[C@@H]1C1=CC(=O)[C@@H]3[C@@]4(C)C[C@@H](O)[C@H](O)[C@@]5(C)COC(=C45)C[C@@]3(C)[C@]1(C)CC2`, the growth was 51.2% in test [1]; 53.9% in test [2]; -11.3% (active) in test [3]; 33.3% in test [4]; 28.5% in test [5]; 53.2% in test [6]. In addition, the growth was 69.2% in test [7] and 34.6% in test [8].
On to `c1ccc2[nH]c(-c3cc(-c4ccc5c(c4)OCO5)n[nH]3)nc2c1`, for which the growth was 40% in test [1]; 34.5% in test [2]; 58% in test [3]; 61.3% in test [4]; 59.2% in test [5]; 51.7% in test [6]. Also, the growth in test [7] was 81.2%; in test [8] it was 28.2%.
Regarding `Cn1nc(-c2ccccc2)c2c(-c3ccccc3)onc2c1=O`, the growth in test [1] is 26.8%; in test [2], 47.4%; in test [3], -1.78% (active); in test [4] it was 28.9%; in test [5] it was 23.6%; in test [6], 42.5%. The growth in test [7] was 74.5%; in test [8], 33.7%.
Turning to `COc1ccc(C2C(C#N)=C(N)Oc3c2sc2c(F)cccc32)cc1` (stereo not given), the growth was 23.8% in test [1]; 37% in test [2]; -23.9% (active) in test [3]; 25.1% in test [4]; 15.4% in test [5]; 8.94% (active) in test [6]. Moreover, the growth in test [7] is 85.2%; in test [8], 35.5%.
On to `CC1(n2nnnc2N2CCCN(c3ncccc3N)CC2)CCC1`, for which the growth in test [1] was 101%; in test [2], 99.4%; in test [3], 99.5%; in test [4], 104%; in test [5], 95.5%; in test [6] it was 84.1%. For the same molecule, the growth in test [7] is 108%; in test [8], 102%.
As to `C[C@]12CC[C@@H]3c4ccc(O)cc4CC[C@H]3[C@@H]1C[C@H](O)[C@@H]2O`, the growth in test [1] was 128%; in test [2] it was 95.2%; in test [3], 92.5%; in test [4], 90.1%; in test [5], 108%; in test [6], 92.8%. Further, the growth in test [7] was 107%; in test [8], -72.2% (active).
